# In PubChem BioAssay:
# Values joined by “and” are separate entries in the source; they are usually repeats but may differ in a detail not shown here. Equal entries are not always repeated. Active and inactive are the calls of the source.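 The calls were made as follows, unless noted: active = thallium flux through the channel raised or lowered by more than 3 SD from vehicle-only wells, actives on both sides; inactive = the rest.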
# Experiments:
# [1] = blockers of polyQ-driven CASP3 activation – cell-based (AID 1583); settings: polyglutamine-induced caspase-3 activation, cell assay; stronger effect = higher value;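 tested at 10 µM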
# [2] = yeast 75Q aggregation reduction – 75Q-TubU reporter (AID 1593); settings: Yeast 75Q polyglutamine aggregation reporter
# [3] = blockers of cytochrome c efflux from mitochondria – biochemical, purified mitochondria (AID 1603); settings: stronger effect = lower value;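 also: mouse liver mitochondria challenged with calcium chloride; signal normalized to the plate average as 100%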
# [4] = polyglutamine aggregate formation blockers (AID 1604); settings: polyglutamine-induced protein aggregation inhibition assay; stronger effect = higher value; tested at 2.5 µM
# [5] = glutamate transport activators, MN-1 cells, MN-1 cell line (AID 1612); settings: MN-1 motor neuron cells, stronger effect = higher value;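 also: tested at 1 µM final; 0% = mean of DMSO vehicle wells on each plate; positive means more glutamate uptake than control and negative means less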
# [6] = signal quenchers or enhancers, Cy5 substrate/SSB – biochemical, NIH Clinical Collection, E. coli SSB, artefact control for HCV NS3 helicase inhibitor project (AID 743268; call rule not given here); settings: Cy5-oligo bound E. coli SSB, fluorescence interference
# [7] = system: Hepatitis C virus NS3 helicase; test: blockers of NS3h binding to DNA – biochemical, fluorescence polarization, NIH Clinical Collection, primary screen (AID 743270; call rule not given here); settings: NS3 helicase binding to Cy5-dT15 DNA, stronger effect = higher value, concentration not given here
# [8] = target: Single-stranded DNA-binding protein (Escherichia coli (strain K12)) (UniProt P0AGE0); test: SSB-ssDNA binding inhibitors – biochemical, fluorescence polarization, NIH Clinical Collection, counter-screen for HCV NS3 helicase inhibitor project (AID 743271; in the data active = inhibition above about 28%); settings: E. coli SSB-DNA binding, stronger effect = higher value, concentration not given here
# [9] = compounds distorting NS3 helicase fluorescence signal – biochemical, NIH Clinical Collection, artefact control for HCV NS3 helicase inhibitor project (AID 743272; call rule not given here;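 also: HCV NS3 helicase with a Cy5 labelled single stranded DNA probe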); settings: fluorescence interference counterscreen, HCV NS3 helicase assay; stronger effect = lower value
# [10] = galactose survival enhancers in mitochondrial complex I cybrids – cell-based, galactose medium, ATP luminescence, primary screen (AID 1645843;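 active = z-score of at least 1.8 in each of two replicates, scored against plate mean and spread of sample wells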;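 also: positive z means more ATP and so rescue of galactose-driven cybrid death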); settings: complex I mutant cybrid cells, 72 h, stronger effect = higher value
# [11] = growth inhibition, single agent or in combination, cell-based, chromothripsis tumors, cisplatin or BGB combos (AID 1671449; in the data active = inhibition above about 80%;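 also: cells exposed for 96 hours; 0% = vehicle DMSO and 100% = killing by high DMSO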); settings: LFS_MB_P medulloblastoma cells
# [12] = growth inhibition, single agent and combos, cell-based, chromothripsis tumors, cisplatin or BGB combos (AID 1671450; in the data active = inhibition above about 80%;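 also: cells exposed to compound for four days; 0% = vehicle DMSO and 100% = cell killing by high DMSO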); settings: HDN33 neuroblastoma cells, stronger effect = higher value
# [13] = growth inhibition, single agents and combos, HTB85, cell-based, BGB or cisplatin IC20 combos, synergistic combos for chromothripsis tumors (AID 1671453; in the data active = inhibition above about 80%;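 also: cells exposed for 96 hours before readout; 0% = vehicle DMSO and 100% = high DMSO killing control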); settings: HTB85 osteosarcoma cells, drug combinations, stronger effect = higher value
# F380Y/beta4 = test: BK channel mutant inhibitors and activators – cell-based, U2OS BacMam, thallium flux, beta subunits, selectivity assay, profiling panel (AID 1259406); settings: U2OS BacMam BK variants, at 30 µM;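 also: initial slope of Thallos dye fluorescence rise after thallium is added; log ratio against the mean of 0.3% DMSO vehicle wells on the same plate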
# [14] = target: Calcium-activated potassium channel subunit alpha-1 (Homo sapiens) + Leucine-rich repeat-containing protein 26 (Homo sapiens) (UniProt Q12791+Q2I0M4); test: as above; settings: U2OS BacMam BK variants, F380Y/Slo1WT/gamma1, at 30 µM
# Chain of Calcium-activated potassium channel subunit alpha-1 (Homo sapiens) + Leucine-rich repeat-containing protein 26 (Homo sapiens) (Q2I0M4 whole entry, looked up, one chain of several): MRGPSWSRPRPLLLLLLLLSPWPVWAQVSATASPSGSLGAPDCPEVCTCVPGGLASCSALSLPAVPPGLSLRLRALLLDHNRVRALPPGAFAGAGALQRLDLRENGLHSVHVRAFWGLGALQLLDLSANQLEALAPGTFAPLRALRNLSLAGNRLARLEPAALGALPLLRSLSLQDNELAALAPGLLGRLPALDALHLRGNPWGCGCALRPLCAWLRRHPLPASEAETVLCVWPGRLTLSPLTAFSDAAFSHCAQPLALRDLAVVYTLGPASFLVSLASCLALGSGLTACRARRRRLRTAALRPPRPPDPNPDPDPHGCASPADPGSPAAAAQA
# R275C = test: as above; settings: U2OS BacMam BK variants, at 30 µM
# R275C/beta1 = test: as above; settings: U2OS BacMam BK variants, at 30 µM
# R275C/beta2Delta = test: as above; settings: U2OS BacMam BK variants, at 30 µM
# R275C/beta4 = test: as above; settings: U2OS BacMam BK variants, at 30 µM
# R275C/Slo1WT/beta2 = test: as above; settings: U2OS BacMam BK variants, at 30 µM
# [15] = at 0.5 µM, stronger effect = higher value
# [16] = measured here: combination with BGB IC20, at 0.005 µM
# [17] = measured here: combination with BGB IC40, at 0.005 µM
# [18] = measured here: combination with BGB IC40, at 0.05 µM
# [19] = measured here: combination with cisplatin, at 0.5 µM, stronger effect = higher value
# [20] = measured here: combination with cisplatin, at 5 µM, stronger effect = higher value
# [21] = measured here: with BGB IC20 combination, at 0.5 µM
# [22] = measured here: with cisplatin IC20 combination, at 0.5 µM
# [23] = measured here: with BGB IC20, at 0.5 µM
# [24] = measured here: with BGB IC20, at 5 µM
# [25] = measured here: with cisplatin IC20, at 0.5 µM
# [26] = measured here: with cisplatin IC20, at 5 µM
smiles,measurement,setting,value
CS(=O)(=O)OCCCCOS(C)(=O)=O,inhibition,[1],27.2%
same,score,[2],1.46
same,cytochrome c release ratio,[3],0.62
same,inhibition of aggregation,[4],54%
same,glutamate uptake change,[5],14.5%
same,fluorescence ratio,[6],1.02 (inactive)
same,inhibition,[7],-12.3% (inactive)
same,inhibition,[8],-0.48% (inactive)
same,fluorescence ratio,[9],0.92 (inactive)
same,z-score,[10],0.925 (inactive)
same,inhibition,[11]; [15],-1.82% (inactive) and -6.92% (inactive)
same,inhibition,[11]; [16],-22.1% and -20.3%
same,inhibition,[11]; [17],-24.6% and 29.3%
same,inhibition,[11]; [18],-40.6% and 3.42%
same,inhibition,[11]; [19],1.85% and -16.8%
same,inhibition,[11]; [20],-55.6% and 0.647%
same,inhibition,"[12]; BGB combo, at 5 µM",-31.6% and -3.19%
same,inhibition,[12]; at 0.5 µM,-10.4% (inactive) and -1.57% (inactive)
same,inhibition,"[12]; cisplatin combo, at 5 µM",-3.41% and -6.58%
same,inhibition,[12]; [21],-9.64% and 2.06%
same,inhibition,[12]; [22],-8.9% and -4.87%
same,inhibition,"[12]; single agent, at 5 µM",0.973% and 14.4%
same,inhibition,[13]; at 0.5 µM,-4.73% (inactive) and 3.45% (inactive)
same,inhibition,[13]; [23],-9.57% and -1.65%
same,inhibition,[13]; [24],-6.08% and 4.44%
same,inhibition,[13]; [25],-0.002% and 1.89%
same,inhibition,[13]; [26],-32.8% and 17%
same,inhibition,"[13]; single agent, at 5 µM",-0.247% and 3.08%
same,log fold change Tl+ flux,F380Y/beta4,0.00072 (inactive)
same,log fold change Tl+ flux,[14],-0.0136 (inactive)
same,log fold change Tl+ flux,R275C,0.0198 (inactive)
same,log fold change Tl+ flux,R275C/beta1,-0.0312 (inactive)
same,log fold change Tl+ flux,R275C/beta2Delta,0.0365 (inactive)
same,log fold change Tl+ flux,R275C/beta4,-0.0126 (inactive)
same,log fold change Tl+ flux,R275C/Slo1WT/beta2,0.0135 (inactive)
COCCOC(=O)C1=C(C)NC(C)=C(C(=O)OC(C)C)C1c1cccc([N+](=O)[O-])c1 (stereo not drawn),fluorescence ratio,[6],0.87 (inactive)
same,inhibition,[7],6.77% (inactive)
same,inhibition,[8],15.3% (inactive)
same,fluorescence ratio,[9],0.92 (inactive)
same,log fold change Tl+ flux,F380Y/beta4,-0.126 (active)
same,log fold change Tl+ flux,[14],0.0377 (inactive)
same,log fold change Tl+ flux,R275C,-0.000869 (inactive)
same,log fold change Tl+ flux,R275C/beta1,-0.0169 (inactive)
same,log fold change Tl+ flux,R275C/beta2Delta,-0.0566 (inactive)
same,log fold change Tl+ flux,R275C/beta4,-0.0265 (inactive)
same,log fold change Tl+ flux,R275C/Slo1WT/beta2,-0.0323 (inactive)
NS(=O)(=O)c1cc2c(cc1Cl)NCNS2(=O)=O,inhibition,[1],-3.39%
same,score,[2],1.21
same,cytochrome c release ratio,[3],1.08
same,inhibition of aggregation,[4],3.17%
same,glutamate uptake change,[5],8.53%
same,fluorescence ratio,[6],0.125 (active)
same,inhibition,[7],-5% (inactive)
same,inhibition,[8],-3.53% (inactive)
same,fluorescence ratio,[9],1 (inactive)
same,z-score,[10],0.29 (inactive) and 0.995 (inactive)
same,log fold change Tl+ flux,F380Y/beta4,-0.0186 (inactive)
same,log fold change Tl+ flux,[14],-0.0022 (inactive)
same,log fold change Tl+ flux,R275C,-0.00411 (inactive)
same,log fold change Tl+ flux,R275C/beta1,0.0065 (inactive)
same,log fold change Tl+ flux,R275C/beta2Delta,-0.0287 (inactive)
same,log fold change Tl+ flux,R275C/beta4,0.00368 (inactive)
same,log fold change Tl+ flux,R275C/Slo1WT/beta2,0.0144 (inactive)
O=C(O)CCCc1ccccc1,fluorescence ratio,[6],0.99 (inactive)
same,inhibition,[7],-2.27% (inactive)
same,inhibition,[8],1.05% (inactive)
same,fluorescence ratio,[9],0.92 (inactive)
same,z-score,[10],-0.305 (inactive) and -0.05 (inactive) and 0.3 (inactive)
same,inhibition,[11]; [15],-32.4% (inactive)
same,inhibition,[11]; [16],-18.8%
same,inhibition,[11]; [17],-12.3%
same,inhibition,[11]; [18],-22.2%
same,inhibition,[11]; [19],-35%
same,inhibition,[11]; [20],-11.6%
same,inhibition,"[12]; BGB combo, at 5 µM",-16.9%
same,inhibition,[12]; at 0.5 µM,-18.6% (inactive)
same,inhibition,"[12]; cisplatin combo, at 5 µM",0.505%
same,inhibition,[12]; [21],-6.08%
same,inhibition,[12]; [22],-19.1%
same,inhibition,"[12]; single agent, at 5 µM",-3.58%
same,inhibition,[13]; at 0.5 µM,-13.7% (inactive)
same,inhibition,[13]; [23],-24.4%
same,inhibition,[13]; [24],-45.4%
same,inhibition,[13]; [25],-14.6%
same,inhibition,[13]; [26],-12.8%
same,inhibition,"[13]; single agent, at 5 µM",-16.3%
same,log fold change Tl+ flux,F380Y/beta4,0.0283 (inactive)
same,log fold change Tl+ flux,[14],0.00509 (inactive)
same,log fold change Tl+ flux,R275C,-0.048 (inactive)
same,log fold change Tl+ flux,R275C/beta1,0.0568 (inactive)
same,log fold change Tl+ flux,R275C/beta2Delta,-0.0698 (inactive)
same,log fold change Tl+ flux,R275C/beta4,0.032 (inactive)
same,log fold change Tl+ flux,R275C/Slo1WT/beta2,0.0104 (inactive)
